Measurements from PubChem BioAssay AID624330 (Southern Research Specialized Biocontainment Screening …, 2012).
About 2,100 (0.62%) of roughly 340,000 compounds were called active.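 The calls were made as follows: active = first-screen hits whose inhibition reached a set limit at any dose in the follow-up dose series; inconclusive = inhibition above the set first-screen limit but never retested; inactive = the rest.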 Not all results are given here. Measured potencies and affinities stand elsewhere.

molecular target: Rac GTPase-activating protein 1 (Homo sapiens) (UniProt Q9H0H5); test: MgcRacGAP GTPase-activating activity inhibitors, confirmation, biochemical, ADP Hunter fluorescence, primary and confirmatory (AID 624330); settings: MgcRacGAP-stimulated Rac1 GTP hydrolysis, at 30 µM, active compounds read high, GST-tagged Rac1 F28L mutant substrate;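 also: fluorescence reports GDP produced by GAP-driven GTP hydrolysis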
Sequence (Q9H0H5 whole entry, looked up): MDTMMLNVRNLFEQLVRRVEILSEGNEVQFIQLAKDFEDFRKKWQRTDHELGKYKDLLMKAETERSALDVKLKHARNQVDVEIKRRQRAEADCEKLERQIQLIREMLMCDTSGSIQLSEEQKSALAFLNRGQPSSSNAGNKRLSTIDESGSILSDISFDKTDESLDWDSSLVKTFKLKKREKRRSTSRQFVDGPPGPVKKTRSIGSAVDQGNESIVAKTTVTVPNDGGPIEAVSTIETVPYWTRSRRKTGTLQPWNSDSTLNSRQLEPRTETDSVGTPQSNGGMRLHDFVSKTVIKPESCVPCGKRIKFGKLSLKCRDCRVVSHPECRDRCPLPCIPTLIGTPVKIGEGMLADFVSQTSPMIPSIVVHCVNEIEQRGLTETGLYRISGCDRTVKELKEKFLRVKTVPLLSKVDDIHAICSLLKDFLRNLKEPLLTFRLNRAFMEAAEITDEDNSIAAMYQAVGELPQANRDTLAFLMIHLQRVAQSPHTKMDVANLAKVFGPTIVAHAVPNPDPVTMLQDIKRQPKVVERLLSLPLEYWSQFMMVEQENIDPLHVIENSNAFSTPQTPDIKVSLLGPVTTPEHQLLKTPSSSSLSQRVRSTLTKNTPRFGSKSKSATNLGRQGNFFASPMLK

inhibition, inactive:
Cc1noc(C)c1COc1ccc(C(=O)N2CCN(c3ccccc3O)CC2)cc1 -2.07%
O=C(Nc1nc2ccc(F)cc2s1)C1CC(=O)N(c2ccc3c(c2)OCCO3)C1 (stereo not drawn) 3.42%
CC(C)(C)c1ccc(NC(=O)COC(=O)C2CCCC2)cc1 6%
COc1cc(/C=N/Nc2ncnc3sc4c(c23)CCC4)ccc1O 6.14%
C(=N\Nc1ccccc1)/c1ccc(N2CCOCC2)cc1 11%
COc1ccc(/C=N/Nc2ncnc3sc4c(c23)CCCC4)cc1OC 2.22%
O=C(N/N=C/c1ccc(N2CCOCC2)cc1)c1ccccn1 3.4%
Cc1cc2ncn(S(=O)(=O)c3ccc(S(=O)(=O)N4CCCCCC4)cc3)c2cc1C -3.86%
Cn1c(SCC(=O)Nc2ccccc2Cl)nnc1C1CC1 2.31%
COc1ccc([N+](=O)[O-])cc1NS(=O)(=O)c1cc(C(=O)O)ccc1OC -0.88%
C=CCn1c(C)cc(C(=O)COC(=O)C2CC(=O)N(CCc3ccc(OC)c(OC)c3)C2)c1C (stereo not drawn) 2.85%
COc1ccc(C=O)cc1COc1ccc(Cl)cc1[N+](=O)[O-] 0.45%
CCCCOc1ccc(C(CC(=O)NC)C(=O)O)cc1 (stereo not drawn) 1.11%
Cc1ccc(NC(=O)c2ccccc2)cc1 8.58%
O=C(Nc1ccc(-c2ccccc2)cc1)c1ccccc1 10.2%
CN1c2ccccc2C(O)=C(C(=O)Nc2ccccc2)S1(=O)=O 5.83%
Cc1ccc(NC(=O)C2=C(O)c3ccccc3N(C)S2(=O)=O)cc1 10.1%
Cc1onc(-c2c(F)cccc2Cl)c1C(=O)N=C(N)N1CCCC1 4.34%
CCOC(=O)C1CCCCN1C(=O)c1oc2c(Cl)cc(C)cc2c1C (stereo not drawn) -3.11%
CCCCN(C)C(=O)Cc1c(OC)ccc2cc(Br)ccc12 10.7%
COc1ccc(/C=N/n2cncn2)cc1Cn1nc(C)c([N+](=O)[O-])c1C 6.36%
CCOc1ccccc1N1CCN(Cc2ccc(OC)c(OC)c2OC)CC1 13.8%
Cc1ccc(SCCN2CCN(C)CC2)cc1 -7.97%
Cc1ccc(SCCN2CCN(CCc3ccccc3)CCC2=O)cc1 12%
COc1ccc(CN2CCN(C(c3ccc(F)cc3)c3ccc(F)cc3)CC2)c(OC)c1OC 6.11%
COc1ccc(-n2c(SCC(=O)Nc3ccc(Br)cc3)nc(O)cc2=O)cc1 10.3%
OCCC1CN(Cc2ccncc2)CCN1C1CCCC1 (stereo not drawn) 5.79%
c1ccc(CN2CCC(N3CCN(Cc4ccc5c(c4)OCO5)CC3)CC2)cc1 13.3%
O=C(c1ccncc1)N1CCN(C2CCCCC2)CC1 19.7%
O=C(c1ccc(F)cc1)N1CCCC(N2CCN(Cc3ccc4c(c3)OCO4)CC2)C1 (stereo not drawn) 8.04%
COCCNC(=O)CC(c1ccccc1)c1ccccc1 10.4%
CCOc1ccc(CN(C)C(=O)CN2C(=O)NC3(CCCc4ccccc43)C2=O)cc1 (stereo not drawn) 13%
CC(C)(C)NC(=O)C(c1ccccn1)N(C(=O)c1csnn1)C1CCCC1 (stereo not drawn) 0.77%
O=C(COc1ccc(C(=O)Nc2ccc(Cl)cc2)cc1)NCc1ccccc1 8.5%
Cc1cc(/C=C2/NC(=O)N(Cc3ccccc3F)C2=O)c(C)n1-c1ccccn1 4.33%
COc1ccc(N(C)S(=O)(=O)c2cccc(C(=O)NCC(c3cccs3)N(C)C)c2)cc1 (stereo not drawn) 5.09%
Cc1cc(C)nc(NC(=O)/C=C/c2ccccc2Cl)c1 9.19%
Cc1cc(C)nc(NC(=O)/C=C/c2ccccc2Cl)n1 6.5%
O=C(O)c1cc(N/N=C/c2ccc(N3CCOCC3)s2)ccc1Cl 25.9%
C(=N\n1cnnc1)/c1ccc(N2CCOCC2)s1 10.2%
CCOC(=O)N/N=C\c1ccc(C)s1 3.68%
O=C(N/N=C/c1ccc(N2CCOCC2)s1)c1ccccc1Br 10%
Clc1cccc(N/N=C/c2ccc(N3CCOCC3)cc2)c1 0.9%
C(=N\N(c1ccccc1)c1ccccc1)/c1ccc(N2CCOCC2)s1 15.3%
CC(C)NC(=S)N/N=C/c1ccc(N2CCOCC2)cc1 0.94%
CC(C)(C)OC(=O)N/N=C/c1ccc(N2CCOCC2)s1 25.5%
Cc1ccccc1S(=O)(=O)N(C)C[C@@H]1OCc2ccccc2-c2c(n(C)c3ccccc23)C(=O)N([C@H](C)CO)C[C@@H]1C 14.2%
COc1ccc(Cl)cc1C(=O)NNC(=O)c1n[nH]c2ccccc12 4.94%
Cc1ccc(S(=O)(=O)/N=C(\Nc2cc(C)on2)c2ccc(Cl)cc2)cc1 8.35%
Cc1cn2c(-c3ccc(Cl)cc3)nnc2s1 -3.08%
O=C(NCc1cccnc1)C(=O)NCC1OCCCN1S(=O)(=O)c1ccc(Cl)cc1 (stereo not drawn) 1.54%
Cc1cc(=O)cc(C)n1-c1ccc2c(c1)nc(C)n2-c1ccccc1 2.42%
Cc1ccc(S(=O)(=O)N2CCN(C(=O)Cc3ccc4c(c3)OCCO4)CC2)cc1C 6.6%
CCCCc1ccc(NC(=S)NCCc2ccc(F)cc2)cc1 -17.2%
CCOc1ccc(-n2c(-c3ccco3)nc3c(cnn3-c3ccc(C)cc3)c2=O)cc1 2.66%
O=C(CN(Cc1ccco1)S(=O)(=O)c1ccccc1)N/N=C/c1cccc(O)c1 8.45%
O=C(CN(Cc1ccco1)S(=O)(=O)c1ccccc1)N/N=C/c1ccccc1C(=O)O 8.11%
COc1ccc(/C=N/NC(=O)CN(Cc2ccccc2)S(=O)(=O)c2ccc3c(c2)OCCO3)cc1 7.2%
Cc1ccc(/C=N/NC(=O)CN(Cc2ccccc2)S(=O)(=O)c2ccc3c(c2)OCCO3)cc1 2.63%
CN(C)CCCN=Cc1c(-c2ccccc2)[nH]n(-c2nc3ccccc3s2)c1=O 20.7%
O=C(NCc1ccc2c(c1)OCO2)Nc1cccc(Cl)c1 11.9%
COc1ccc(-c2nc3c(Br)c(N)c(Br)cc3o2)cc1 -0.217%
O=C(Oc1ccc2ccc(O)cc2c1)c1ccccc1Cl 18.6%
Nc1ccc2cc3ccccc3cc2c1 17.6%
Nc1cccc(O)c1 18.5%
Clc1ccc2nc3ccccc3cc2c1 2.87%
CCc1ccc(NC(=O)CSc2nc3ccccc3nc2N2CCCCC2)cc1 6.49%
Oc1ccc(/C=N/n2cnn(Cc3ccccc3Cl)c2=S)c(O)c1 8.66%
O=C(Cc1ccc(Cl)cc1)c1ccc(O)cc1 9.32%
O=C(Cc1ccc(Cl)cc1)NNc1c(F)c(F)cc(F)c1F 5.43%
O=C(Cc1c(F)cccc1Cl)c1ccc(O)cc1O -1.08%
CCN1C(=O)C(C(=O)c2ccccc2)SC1=S (stereo not drawn) 2.79%
CSc1ncnc2c1ncn2CCCN1CCN(Cc2cccc3ccccc23)CC1 18.8%
O=C(Oc1ccccc1C(=O)Nc1ccccc1)c1ccc(Br)c([N+](=O)[O-])c1 14.5%
CC(=O)Nc1ccc(C(=O)OCC(=O)c2ccc(C)c([N+](=O)[O-])c2)cc1 -0.02%
O=C(c1ccc2snnc2c1)N1CCSCC1 12.5%
COc1cc(/C=N/N(c2ccccc2)c2ccccc2)ccc1O 21%
COc1ccc(/C=N/N(c2ccccc2)c2ccccc2)cc1O 10.2%
COc1ccc(OC)c(/C=N/N(C)c2ccccc2)c1 19.4%
COc1cc(/C=N/S(=O)(=O)c2ccccc2)cc(OC)c1O 9.73%
CCOc1ccc(/C=N/N(C)c2ccccc2)cc1OC 8.29%
CN(/N=C/c1cc(Br)cc(Br)c1O)c1ccccc1 5.13%
Cc1ccc(C(=O)N2CC=C(c3ccccc3)CC2)s1 -2.79%
CCCCN(C(=O)Nc1ccc(Cl)cc1)C1CCN(C(C)=O)CC1 12.3%
Cc1cc(NC(=O)c2ccc([N+](=O)[O-])cc2Cl)ccc1NC(=O)c1ccco1 5.16%
C=CCc1cccc(C=Nc2ccc(Br)cc2)c1O 2.02%
Cc1cccc(N=Cc2ccccc2O)c1C 6.78%
Oc1ccccc1C=Nc1cccc2ccccc12 12.9%
Cc1ccccc1N=Cc1cccc(O)c1O 12.1%
Cc1ccc(N=Cc2cccc(O)c2O)c(C)c1 27.7%
C=CCc1cccc(/C=N/c2ncccc2O)c1O 15.7%
COc1ccc(COCC(O)CN2CCC(CN3C(=O)c4cccc5cccc(c45)C3=O)CC2)cc1OC (stereo not drawn) 5.74%
O=C(c1cc(=O)c2ccccc2o1)N1CCCc2ccccc21 4.48%
O=C(O)CCCC(=O)Nc1nc2n(n1)C(c1ccc(F)cc1)CC(c1ccc(Cl)cc1)N2 (stereo not drawn) -3.19%
Brc1ccc(CSc2nccn2-c2ccccc2)cc1 -2.52%
CCOc1ccc(-c2nnc(-c3ccccc3)n2-c2ccccc2)cc1 1.23%
CCOc1ccc(S(=O)(=O)NCCC(=O)OCC(=O)N2CC(=O)Nc3ccccc32)cc1 2.23%
CCN(CC)S(=O)(=O)c1ccc(Cl)c(NC(=O)COC(=O)c2cc(-c3ccccc3Cl)nc3ccccc23)c1 5.1%
